Results reported in PubChem BioAssay (NCATS).
Unmarked numbers belong to inactive results. Calls follow the shape of the dose curve; as a rule, active = well fitted curve in the direction sought with a large enough effect; inconclusive = small, poorly fitted or top-dose-only effect, or another doubt; inactive = no such curve, though single readings can be large; an effect the other way counts as inactive or inconclusive. Inconclusive results are not listed. Where a SMILES comes first, the peptide text is derived from it.

Test system: Nanoluciferase (engineered Oplophorus gracilirostris luciferase)
Assay: Primary Nanoluciferase (NLuc) qHTS assay for identification of artifact compounds. (AID 1845222);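 also: NLuc secreted into diluted conditioned medium of S16 cells; 0% = DMSO and -100% = no enzyme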
Conditions: NLuc-conditioned medium, Nano-Glo luminescence, 5 min; series mostly up to 54.1 µM; activity, negative = inhibition: at the top concentration
Outline: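 NLuc from S16 cell medium (1:55) plus test compounds, 15 min, room temperature. Luminescence after Nano-Glo (1:100) addition, 5 min.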

SMILES	activity, negative = inhibition
Cc1ncc(Cl)cc1NCc1ccc(C(=O)NC(CC2CCCC2)C(=O)NC2CC2)s1 (stereo not drawn)	2.63%
COc1cc(Cc2cnc(N)nc2N)c(C(C)C)cc1OC	-0.0406%
CC1(C)CCC2(C(=O)O)C(O)CC3(C)C(=CCC4C5(C)CCC(OC6OC(CO)C(O)C(O)C6OC6OC(CO)C(O)C(O)C6OC6OCC(O)(CO)C6O)C(C)(C)C5CCC43C)C2C1 (stereo not drawn)	1.68% [at 11.6 µM]
Cc1nc2cc(-c3cc(F)cc(C#N)c3)ccc2s1	3.12%
CC(=O)OCC1OC(OC2COC(OC3COC(OC4C(OC5C(CO)OC(OC6CCC7(C)C(CCC8(C)C7CC=C7C9CC(C)(C)CCC9(C(=O)OC9OC(CO)C(O)C(O)C9OC9OCC(OC%10OCC(O)(CO)C%10O)C(O)C9O)C(O)CC78C)C6(C)C)C(O)C5O)OCC(O)C4O)C(O)C3O)C(O)C2O)C(OC(=O)/C=C/c2ccccc2)C(O)C1OC(C)=O (stereo not drawn)	4.35% [at 6.45 µM]
OC[C@@]1(O)CO[C@H](OC[C@H]2O[C@@H](OC(CCCCc3ccc(O)cc3)CCc3ccc(O)cc3)[C@H](O[C@H]3OC[C@](O)(CO)[C@H]3O)[C@@H](O)[C@@H]2O)[C@@H]1O (stereo partly drawn)	2.53% [at 25.7 µM]
Cc1ccccc1-n1nc(-c2c(-c3ccc(F)cc3)nn3c2NC[C@@H](CO)C3)ccc1=O	-12.9%
COc1cc(O)c2c(c1)C1(OC2=O)C(C)=CC(=O)C1O (stereo not drawn)	-7.29%

Test system: not listed separately
Assay: Primary redox qHTS assay for identification of artifact compounds. (AID 1845223);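 also: 0% = DMSO and 100% = reference compound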
Conditions: Amplex Red/HRP redox cycling with DTT, fluorescence; series mostly up to 53.8 µM; redox activity (% of DA3003): at the top concentration
Outline: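 Redox-cycling detection via DTT (250 uM final) oxidation coupled to Amplex Red (25 uM)/HRP (250 mU/mL) in HBSS. 15 min preincubation plus 30 min after DTT, room temperature. Ex/Em 525/598 nm; 4-parameter Hill fit against DMSO and 10 uM DA3003.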

SMILES	redox activity (% of DA3003)
Cc1cn(-c2cc(NC(=O)c3ccc(C)c(Nc4nccc(-c5cnccn5)n4)c3)cc(C(F)(F)F)c2)cn1	-6.92%
C=C(C(=O)O)C1CC(OC(=O)CC(C)CC)C2(C)CCCC(=C)C2C1 (stereo not drawn)	12.5%
C[C@H](O)C(O)(C(=O)OCc1ccccc1NC(=O)CCC(N)C(=O)O)[C@H](C)O (stereo partly drawn)	-14.5% [at 25.6 µM]
CC1(C)CC[C@]2(C(=O)O)[C@H](O)C[C@]3(C)C(=CCC4[C@@]5(C)CC[C@H](O[C@@H]6OC[C@@H](O)[C@H](O)[C@H]6O)[C@@](C)(C(=O)O)C5CC[C@]43C)[C@@H]2C1 (stereo partly drawn)	-14% [at 25.6 µM]
CN(C)C(=O)C(O)C(Cc1ccccc1)NC(=O)c1cc2cc(Cl)ccc2[nH]1 (stereo not drawn)	7.06%
CC1CCC2(C)CCC3(C)C(=CCC4C5(C)CCC(O)C(C)(C(=O)O)C5CCC43C)C2C1C (stereo not drawn)	-9.09% [at 25.6 µM]
COc1cc(/C=C/C(=O)OCC2OC(OC3(CO)OC(CO)C(O)C3O)C(O)C(O)C2O)ccc1O (stereo not drawn)	-3.11% [at 25.6 µM]
COc1ccc(-n2c(=O)[nH]c3cc(C(=O)NCc4ccc(Cl)cc4)sc3c2=O)nc1OC	-5.45%
COc1cc(O)cc(C)c1C(=O)OC1C(CO)OC(n2ccc(=O)[nH]c2=O)C1OC(C)=O (stereo not drawn)	-11.6% [at 25.6 µM]
CCc1cccc2c3c([nH]c12)[C@@](CC)(CC(=O)O)OCC3	-0.73%
COC(O)(CC(C)C)C1Oc2cc(C)[nH]c(=O)c2O1 (stereo not drawn)	-17.4%
COC(=O)C1=COC(O[C@@H]2O[C@H](COC(=O)/C=C/c3ccc(O)cc3)[C@@H](O)[C@H](O)[C@H]2O)C2C(CO)=CCC12 (stereo partly drawn)	17.8% [at 25.6 µM]
Cc1ccc2nc(NC(=O)CSc3nc4c(c(=O)n3-c3ccc(F)cc3)SCC4)sc2c1	-7.31%
O=C(/C=C/c1ccc(O)cc1)O[C@@H]1C[C@@](O)(C(=O)O)C[C@@H](O)[C@@H]1O	-17.4%
O=C(O)CCc1cccc(O)c1O[C@@H]1O[C@H](CO)[C@@H](O)[C@H](O)[C@H]1O	-13.6%
Cc1ncc([N+](=O)[O-])n1C[C@H](O)CN1CCOCC1	-0.116%
COC(=O)C1=CO[C@@H](O[C@@H]2O[C@H](CO)[C@@H](O)[C@H](O)[C@H]2O)[C@H]2[C@@H]1C=C[C@]21C=C([C@H](C)OC(=O)/C=C/c2ccc(O[C@@H]3O[C@H](CO)[C@@H](O)[C@H](O)[C@H]3O)cc2)C(=O)O1	17.2% [at 25.6 µM]
CCC(=O)N1CCc2cc(OC)c(O)cc2C1	-1.07%
CC1=CC(=O)CC(C)(C)[C@@]1(O)/C=C/C(C)O[C@@H]1O[C@H](CO)[C@@H](O)[C@H](O)[C@H]1O (stereo partly drawn)	-17.7% [at 25.6 µM]
C[C@@H]1O[C@@H](O[C@H]2[C@H](O[C@H]3[C@H](O[C@H]4CC[C@@]5(C)C(CC[C@]6(C)C5CC=C5[C@@H]7CC(C)(C)C[C@@H](O)[C@]7(C)CC[C@]56C)C4(C)C)O[C@H](C(=O)O)[C@@H](O)[C@@H]3O)O[C@H](C(=O)O)[C@H](O)[C@@H]2O)[C@H](O)[C@H](O)[C@H]1O (stereo partly drawn)	11.1% [at 11.5 µM]

SMILES	redox activity (% of DA3003)
O=C(OCC(O)CO[C@@H]1O[C@H](C(=O)O)[C@@H](O)[C@H](O)[C@H]1O)c1ccccc1 (stereo partly drawn)	-14.5%
CC(C)C1NC(=O)CNC(=O)C2CCCN2C(=O)C(Cc2c[nH]c3ccccc23)NC(=O)CNC(=O)C(Cc2ccc(O)cc2)NC(=O)CNC1=O (stereo not drawn) (cyclo(GVGYGWP); configuration not given here)	13.7% [at 25.6 µM]
CC1(C)Oc2ncnc(N)c2N=C1c1ccc(C2CCC(CC(=O)O)CC2)cc1 (stereo not drawn)	4.35%
CCCC(=O)Nc1cccc(NC(=O)c2ccccc2Br)c1	-2.92%
COc1ccccc1N1CCN(CCCCNC(=O)c2ccc(-c3cscn3)cc2)CC1	2.97%
CS(=O)(=O)c1ccccc1N1CCN(c2nc3c(c(=O)[nH]2)CSCC3)CC1	-7.13%
CC(C)=CCC/C(C)=C/CO[C@@H]1O[C@H](CO[C@@H]2OC[C@](O)(CO)[C@H]2O)[C@@H](O)[C@H](O)[C@H]1O	-13.5% [at 25.6 µM]
OC[C@H]1O[C@@H](OC[C@H]2O[C@@H](OCc3ccccc3)[C@H](O)[C@@H](O)[C@@H]2O)[C@H](O)[C@@H](O)[C@@H]1O	-0.227% [at 25.6 µM]
CC1=CC(=O)CC(C)(C)C1/C=C/C(C)OC1OC(COC2OCC(O)C(O)C2O)C(O)C(O)C1O (stereo not drawn)	-2.34% [at 25.6 µM]
CC1(C)C(=O)N2c3ccccc3C(O)(CC(C(=O)O)n3cnc4ccccc4c3=O)C2N1O (stereo not drawn)	-17.8% [at 25.6 µM]
Cc1ccc(-n2nc(C(C)(C)C)cc2NC(=O)Nc2cc(COc3cccnc3)[nH]n2)cc1	1.5%
C/C=C(\C)C(=O)OC[C@H]1O[C@H](O[C@H]2O[C@H](CO)[C@@H](O)[C@H](O)[C@H]2O[C@@H]2O[C@H](CO)[C@@H](O)[C@H](O)[C@H]2O)[C@H](O[C@@H]2O[C@H](CO)[C@@H](O)[C@H](O)[C@H]2O)[C@@H](O)[C@@H]1O	-11.5% [at 25.6 µM]
Cc1ncc(Cl)cc1NCc1ccc(C(=O)NC(CC2CCCC2)C(=O)NC2CC2)s1 (stereo not drawn)	5.73%
COc1cc(Cc2cnc(N)nc2N)c(C(C)C)cc1OC	-1.4%
CC1(C)CCC2(C(=O)O)C(O)CC3(C)C(=CCC4C5(C)CCC(OC6OC(CO)C(O)C(O)C6OC6OC(CO)C(O)C(O)C6OC6OCC(O)(CO)C6O)C(C)(C)C5CCC43C)C2C1 (stereo not drawn)	17% [at 11.5 µM]
Cc1nc2cc(-c3cc(F)cc(C#N)c3)ccc2s1	-7.09%
CC(=O)OCC1OC(OC2COC(OC3COC(OC4C(OC5C(CO)OC(OC6CCC7(C)C(CCC8(C)C7CC=C7C9CC(C)(C)CCC9(C(=O)OC9OC(CO)C(O)C(O)C9OC9OCC(OC%10OCC(O)(CO)C%10O)C(O)C9O)C(O)CC78C)C6(C)C)C(O)C5O)OCC(O)C4O)C(O)C3O)C(O)C2O)C(OC(=O)/C=C/c2ccccc2)C(O)C1OC(C)=O (stereo not drawn)	-4.05% [at 6.41 µM]
OC[C@@]1(O)CO[C@H](OC[C@H]2O[C@@H](OC(CCCCc3ccc(O)cc3)CCc3ccc(O)cc3)[C@H](O[C@H]3OC[C@](O)(CO)[C@H]3O)[C@@H](O)[C@@H]2O)[C@@H]1O (stereo partly drawn)	11.1% [at 25.6 µM]
Cc1ccccc1-n1nc(-c2c(-c3ccc(F)cc3)nn3c2NC[C@@H](CO)C3)ccc1=O	-4.95%
COc1cc(O)c2c(c1)C1(OC2=O)C(C)=CC(=O)C1O (stereo not drawn)	-15.6%
